The values below come from PubChem BioAssay AID1259313 (Sanford-Burnham Center for Chemical Genomics, 2017).

SMILES strings stand for the structures. About 8,500 (2.5%) of roughly 340,000 compounds were called active. Shown is part of a subset that was picked to be rich in actives. Unmarked numbers belong to inactive results.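 How the source made its calls: active means melting temperature shift of at least 10% of the positive control shift, at one fixed dose; inactive means the rest.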

The test system of this assay is Glutamate receptor ionotropic, NMDA 3A (GRIN3A) ligand-binding domain. The experiment in a line: binders of NR3A ligand-binding domain, primary screen, biophysical, differential scanning fluorimetry, uHTS (AID 1259313). Conditions: NR3A LBD differential scanning fluorimetry, at 25 µM, active compounds read high, 0% = protein alone, 100% = glycine-bound protein. A general note: Differential scanning fluorimetry follows unfolding on heating by fluorescence.
Turning to `C/C=C(/C)C(=O)O[C@@H]1c2cc3c(c4c2[C@@]2(CO4)C(=O)C(OC)=C(OC)C=C2C[C@@H](C)[C@H]1C)OCO3`, the Tm shift relative to glycine control is 0.32%.
The figure for `COc1cc(NC(=O)c2ccccc2NS(=O)(=O)c2ccc(Cl)s2)cc(OC)c1` is 21.3% (active); for `COCCN(CCOC)S(=O)(=O)c1ccc(/C(O)=C(\C#N)c2nc3ccccc3[nH]2)cc1` it is 0.08%.
For `O=C(N/N=C/c1sc(N2CCCCC2)nc1-c1cccs1)c1cccnc1`, the Tm shift relative to glycine control was -0.4%.
For the compound `O=C(NN=Cc1ccccc1O)NN=Cc1ccccc1O`, the Tm shift relative to glycine control is 29.9% (active).
The result for `CCN(CC)S(=O)(=O)c1ccc(C(=O)N2CCN(C3=NS(=O)(=O)c4ccccc43)CC2)cc1` reads 0.26%.
With `Cc1ccc(NC(=O)Cc2nc(COC(=O)C(C)NS(=O)(=O)c3ccc(C)cc3)cs2)cc1` (centres undefined), the Tm shift relative to glycine control is -1.68%.
In the case of `Cc1cccc(C(=O)Nc2ccc3c(c2)C(=O)N(CC(C)C)C3=O)c1`, the Tm shift relative to glycine control was 0.17%.
As for `CC(C)(C)NC(=O)COc1ccc(CNc2ccc3[nH]c(=O)[nH]c3c2)cc1`, the Tm shift relative to glycine control was -1.72%.
Consider `CC[C@]1(C(=O)OC)[C@H]2C(=O)N(Cc3ccccc3)C(=O)[C@H]2[C@H]2CN=C(SCc3ccccc3)N21`, for which the Tm shift relative to glycine control was -1.15%.
As to `CC(C)Sc1nnc([C@H](Cc2ccccc2)NC(=O)OC(C)(C)C)o1`, the Tm shift relative to glycine control is 32.2% (active).
The result for `COC(=O)[C@]1(Cc2ccccc2)N[C@H](CN(C)S(=O)(=O)c2ccc(OC(F)(F)F)cc2)[C@@H]2C(=O)N(C)C(=O)[C@@H]21` reads -3.1%; that for `CCc1ccc(CNC(=O)C2CCN(c3nnc(C)c4c(C)n(-c5ccc(C)cc5)nc34)CC2)cc1`, -2.58%; that for `CN1CCN(c2nc(Nc3ccc(O)cc3)nc3ccccc23)CC1`, -0.23%.
The figure for `Cc1ccc(C(=O)N/C(=C/c2cccs2)C(=O)N2CCCCC2)cc1` is -1.69%.
Take `COc1cc(NC(=O)c2cncc(-c3ccc(C#N)cc3)c2)cc(C(=O)Nc2cccc(C(F)(F)F)c2)c1`: the Tm shift relative to glycine control is -1.27%.
The figure for `CC1=NN(c2ccc(Cl)c(C(=O)O)c2)C(=O)/C1=C/c1ccc(-c2ccccc2[N+](=O)[O-])o1` is 31.1% (active).
On to `COc1ccc([C@H]2CC(=O)C=C(/C=C/c3ccccc3)C2)cc1`, for which the Tm shift relative to glycine control was -0.08%.
With `CC(C)CNS(=O)(=O)c1ccc(C(=O)Nc2ccc3c(c2)OCO3)cc1`, the Tm shift relative to glycine control was -0.27%.
Take `CCCCOC(=O)Nc1sc2nc(C)cc(C)c2c1-n1cccc1`: the Tm shift relative to glycine control is 11% (active).
On to `Cc1cccc(Nc2nc(NCCO)nc(N3CCCC3)n2)c1`, for which the Tm shift relative to glycine control is -4.68%.
The result for `O=[N+]([O-])c1ccccc1SNc1ccccn1` reads 1.04%; that for `C/C(=C/C(=O)N1CCN(C)CC1)C(=O)O`, -0.35%.
For `O=C(COC(=O)c1c(Cl)cccc1Cl)Nc1cccc(S(=O)(=O)NC2=NCCCCC2)c1`, the Tm shift relative to glycine control is 1.06%.
Consider `Cc1nc2ccccc2c(=O)n1NC(=O)c1ccc(Cl)c([N+](=O)[O-])c1`, for which the Tm shift relative to glycine control is 0.49%.
Regarding `Cc1ccc(C(=O)Nc2ccccc2-c2ccccc2)cc1S(=O)(=O)Nc1ccccc1`, the Tm shift relative to glycine control was 9.58%.
The result for `CC(C)OC(=O)c1ccc(COc2ccc3ccc(=O)oc3c2)o1` reads 1.19%.
`Cc1c(NC(=O)c2cc(-c3ccc(Cl)s3)nc3ccccc23)c(=O)n(-c2ccccc2)n1C`: the Tm shift relative to glycine control was 1.05%.
Regarding `O=C(Nc1c(Br)cc2c(c1Br)Cc1cc([N+](=O)[O-])ccc1-2)C(Cl)Cl`, the Tm shift relative to glycine control was -1.4%.
For the compound `C=CCOc1ccc(/C=C2\SC(=S)N(CCC(=O)O)C2=O)cc1`, the Tm shift relative to glycine control was 1.33%.
With `O=C(NCCCn1ccnc1)c1cc(-c2ccccc2)on1`, the Tm shift relative to glycine control is 1.42%.
In the case of `Cc1cccc(OCc2nnc(SCc3nc4cc(C(F)(F)F)ccc4c(=O)[nH]3)o2)c1`, the Tm shift relative to glycine control was 15.6% (active).
On to `COc1ccc(NC(=O)NCCN2CCN(c3ccc(C)cc3)CC2)c(Cl)c1`, for which the Tm shift relative to glycine control is -3.16%.
The figure for `C#CCOCCOCCOCCNc1nc(N2CCN(C(=O)Cn3cc(CCCCN)nn3)CC2)nc(N2CCN(C(=O)[C@H](CCCCN)n3cc(CCC(=O)O)nn3)CC2)n1` is 1.78%; for `Cc1ccc(-n2c(Cc3cccs3)nnc2SCC(=O)OC(C)C)cc1` it is -1.71%.
Take `COc1cc(/C=C2\SC(=O)NC2=O)ccc1OCc1ccc(Cl)nc1`: the Tm shift relative to glycine control was 25.9% (active).
The figure for `O=[N+]([O-])c1ccc2[nH]c3c(c2c1)CCCC3O` (centres undefined) is 5.4%.
As to `CC1CCN(C(=O)CN(c2ccc(Oc3ccccc3)cc2)S(C)(=O)=O)CC1`, the Tm shift relative to glycine control is 0.83%.
`COC(=O)CN1C(=S)N(c2ccccc2)C(=O)C1CC(=O)Nc1ccc(Cl)cc1` (centres undefined): the Tm shift relative to glycine control was 28.7% (active).
`Nc1nonc1-n1nnc(C(=O)N/N=C/c2cc(Br)ccc2O)c1CSC1=NCCS1`: the Tm shift relative to glycine control was 11.5% (active).
For `COc1ccc(NC(=O)CSCc2ccc([N+](=O)[O-])cc2)cc1OC`, the Tm shift relative to glycine control is 4.6%.
`C#CCOCCOCCOCCNc1nc(N2CCN(C(=O)C([C@@H](C)CC)n3cc(C(N)COC(=O)C(F)(F)F)nn3)CC2)nc(N2CCN(C(=O)[C@H](CCCCN)n3cc(C(N)CC(C)C)nn3)CC2)n1` (some centres undefined): the Tm shift relative to glycine control is 3.3%.
Turning to `COC(=O)C(C)Oc1ccc2c(c1)O/C(=C\c1cccc(Br)c1)C2=O` (centres undefined), the Tm shift relative to glycine control was -2.66%.
The result for `C/C(CC(=O)NC(C)(C)C)=N\NC(=O)c1ccco1` reads -2.4%; that for `Cc1ccc(SCc2c(C(=O)N/N=C/C3CC=CCC3)nnn2-c2nonc2N)cc1` (centres undefined), 85.4% (active).
For the compound `CCOc1ccc(Nc2nc(Cc3nnc(SCC(=O)c4ccc(C)cc4)o3)cs2)cc1`, the Tm shift relative to glycine control is -12.6%.
In the case of `Cc1ccc(CC2C(=O)N(c3ccc(F)cc3)C(=O)C2C)cc1` (centres undefined), the Tm shift relative to glycine control was 1.55%.
On to `CCCCN(CC)C(=S)Nc1ccc2nc3n(c(=O)c2c1)CCCCC3`, for which the Tm shift relative to glycine control is 11% (active).
`Cn1nc(C(F)(F)F)c(C(=O)Nc2cccc(C(F)(F)F)c2)c1SCc1ccc(Cl)cc1`: the Tm shift relative to glycine control was 6.13%.
For `Cc1c(C(=O)Nc2ccccc2Cl)oc2ccc(S(=O)(=O)N3CCC4(CC3)OCCO4)cc12`, the Tm shift relative to glycine control was -0.83%.
In the case of `COC(=O)Cn1cnc2scc(-c3ccc(C)c(C)c3)c2c1=O`, the Tm shift relative to glycine control is 0%.
On to `Cc1cccc(NC(=O)Nc2ccc3c(c2)OCO3)n1`, for which the Tm shift relative to glycine control is -1.41%.
Consider `COc1cc(Br)c(-c2sc(Nc3ccccc3)n[n+]2-c2ccccc2)cc1OC`, for which the Tm shift relative to glycine control is -12%.
The figure for `COc1cc(C(=O)CCc2ccc3c(c2)OCO3)cc(OC)c1OC` is 0.46%.
Regarding `O=C(NNC(=S)NC(=O)c1cn(-c2ccccc2)nc1-c1ccccc1)c1ccncc1`, the Tm shift relative to glycine control is -4.35%.
In the case of `CCC1(c2ccccc2)NC(=O)N(CC(=O)Nc2ccccc2C(=O)NC2CCCC2)C1=O` (centres undefined), the Tm shift relative to glycine control was 0.96%.
On to `COc1ccc(-c2cc(C(=O)Nc3ccccc3O)c3ccccc3n2)cc1`, for which the Tm shift relative to glycine control was 21% (active).
For the compound `N#C/C(=C\N1CCOCC1)S(=O)(=O)c1ccc(Cl)cc1`, the Tm shift relative to glycine control was -0.42%.
Turning to `O=C(Nc1ccccc1Cl)/C(Cl)=C(\Cl)S(=O)c1ccccc1` (centres undefined), the Tm shift relative to glycine control was 11.6% (active).
As to `CCn1c(=S)[nH]c2cc(S(=O)(=O)N3CCOCC3)ccc21`, the Tm shift relative to glycine control is 2.56%.
In the case of `Cc1ccc(C(=O)NNC(=O)c2cccs2)cc1`, the Tm shift relative to glycine control is 0.08%.
As to `Cc1cccc(NC(=O)C2CCN(C(=O)NC3CCCCC3)CC2)c1`, the Tm shift relative to glycine control was -0.18%.
The result for `Cc1c(Br)ccc(NC(=O)COc2ccccc2C(N)=O)c1C` reads -0.92%; that for `CCOc1cc(-c2noc(CCCC(=O)NC3CCCCC3)n2)ccc1OC`, -2.03%; that for `O=C1CN(C(=O)c2cc(F)cc(F)c2)c2ccccc2N1`, -2.16%.
Turning to `CCC(=O)Nc1ccc2nn(-c3ccc(F)cc3)nc2c1`, the Tm shift relative to glycine control is -10.1%.
For the compound `COc1ccc(CN2CCN(Cc3cn(C)nc3-c3ccccc3)CC2CCO)c(C)c1C` (centres undefined), the Tm shift relative to glycine control is -3.71%.
As for `NS(=O)(=O)c1ccc(CCNC(=O)CCCn2c(SCC(=O)N3CCCC3)nc3ccsc3c2=O)cc1`, the Tm shift relative to glycine control is -0.96%.
Take `Cc1ccc(N2CCN(S(=O)(=O)N(C)C)CC2)cc1Cl`: the Tm shift relative to glycine control is 1.66%.
Consider `CC(=O)C(CC(=O)N1CCCC1)C(=O)Nc1ccc(Cl)cc1` (centres undefined), for which the Tm shift relative to glycine control is -1.13%.
The figure for `NC1=C([N+](=O)[O-])C(c2ccccc2)C2=C(CCCC2=O)O1` (centres undefined) is -0.34%.
The figure for `COC(=O)C1(C)NC(c2ccc(C)cc2)C2C(=O)N(c3ccc(F)cc3)C(=O)C21` (centres undefined) is 2.13%; for `COC(=O)c1ccccc1SC1CC(=O)N(c2cccc(C)c2)C1=O` (centres undefined) it is -2.37%; for `COc1ccc(CNC(=O)c2nnn(CC(=O)Nc3cc(C)cc(C)c3)c2N)cc1` it is 29.7% (active).
`O=C(CN1CCN(c2ccc(F)cc2)CC1)Nc1cccc(C(F)(F)F)c1`: the Tm shift relative to glycine control is -4.33%.
With `CC(C)(C)C(=O)COC(=O)c1cc(S(=O)(=O)N2CCCCC2)ccc1N1CCOCC1`, the Tm shift relative to glycine control is -1.85%.
On to `Cc1ccc2[nH]cc(CCNC(=O)C3CCCCC3)c2c1`, for which the Tm shift relative to glycine control was 1.08%.
As for `COc1ccc(S(=O)(=O)N2CCCCCC2)cc1NC(=O)Cc1ccc(OC)c(OC)c1`, the Tm shift relative to glycine control is 0.44%.
For `N#C/C(=C(/O)COC(=O)COc1ccc(Cl)cc1)c1nc2ccccc2[nH]1`, the Tm shift relative to glycine control is 7.42%.
Turning to `Cc1cc2c(cc1C)[n+](C)cn2CC(O)COCC1CC=CCC1` (centres undefined), the Tm shift relative to glycine control is 11.6% (active).
As to `O=C(NC(Nc1nc2ccc([N+](=O)[O-])cc2s1)(C(F)(F)F)C(F)(F)F)c1ccccc1`, the Tm shift relative to glycine control is 6.26%.
As for `O=C(Nc1cccc(-c2cccc(Cl)c2)c1)C1CCN(C2CCC2)CC1`, the Tm shift relative to glycine control is -0.08%.
With `Cc1ccc(C(=O)Cn2cc([N+](=O)[O-])nc2C)cc1`, the Tm shift relative to glycine control was 2.36%.
Consider `O=C(Nc1ccc2oc(-c3ccccc3F)nc2c1)c1ccco1`, for which the Tm shift relative to glycine control was -4.92%.
For the compound `O=[N+]([O-])c1cccc(C=NN=Cc2ccccc2O)c1`, the Tm shift relative to glycine control was -1.4%.
For `Cc1cc(Cl)ccc1OCCCC(=O)NCc1ccccn1`, the Tm shift relative to glycine control is -3.24%.
Consider `CCc1ccc(NC(=O)C(C)OC(=O)/C=C/c2cccc([N+](=O)[O-])c2)cc1` (centres undefined), for which the Tm shift relative to glycine control is 0.39%.
On to `COCc1c(C(=O)N/N=C/C2CC=CCC2)nnn1-c1nonc1N` (centres undefined), for which the Tm shift relative to glycine control is -1.57%.
`O=C(Nc1ccc(C2CC2(Cl)Cl)cc1)c1cccc([N+](=O)[O-])c1` (centres undefined): the Tm shift relative to glycine control was -0.36%.
The result for `CCOC(=O)c1c(-c2cccc(C)c2)csc1NC(=O)c1c(-c2ccccc2)noc1C` reads -0.48%; that for `COc1ccc(/C=C/C(=O)OCC(=O)N2CCN(S(=O)(=O)c3ccc(C)cc3C)CC2)cc1OC`, 2.82%.
The figure for `Cc1cccc(N=C2NC(=O)CS2)c1C` is 5.95%.
The result for `Cc1c(CC(=O)NCCCCCC(=O)O)c(=O)oc2cc3occ(-c4ccccc4)c3cc12` reads -0.98%; that for `CS(=O)(=O)c1sc(C(=O)NC(=S)Nc2ccc(OC(F)(F)F)cc2)c2c1C=CCC2`, 11.4% (active).
